In ChEMBL document CHEMBL4513216, “Probing the Open Global Health Chemical Diversity Library for Multistage-Active Starting Points for Next-Generation Antimalarials” (ACS Infect Dis, 2020):
Hit rate of the full screen: of about 65,000 compounds, about 2,100 (3.2%) showed an effect of 50% or more. The median lay at about -52%. The sample holds strong results, similar compounds and a random draw of the others, so the mix is not that of the screen.

The compounds below were run on Plasmodium falciparum (assay: Screen against P. falciparum Asexual Blood Stage (ABS), at 5uM). Details: tested at 5 uM.
Assay type: functional, Dd2

**Q.** Which INHIBITION does the source give for `O=C(C1CC1)N1CCc2c(ncnc2N2CCN3CCCC3C2)C1` (stereo not given) here?
**A.** -21.1%

**Q.** How did the INHIBITION turn out when `CCN1CCC2(COCc3cnc(-c4cccnc4)nc32)C1` (stereo not given) was run?
**A.** -76.4%

**Q.** `Cc1cc(CN2C[C@H]3CCC[C@@]3(COCC3CCOCC3)C2)no1` was tested. Which INHIBITION did it give?
**A.** -91.9%

**Q.** Which INHIBITION does the source give for `CC(=O)N1C[C@H]2CCCC(N3CCN(c4ncccn4)CC3)[C@H]2C1` (stereo not given in full) here?
**A.** -104%

**Q.** With `CSC(C)CCN1CCC(n2cc(C3CCCCC3)nn2)CC1` (stereo not given) as the compound, how does the INHIBITION read?
**A.** 78.4%

**Q.** How did the INHIBITION turn out when `CCCOc1ccccc1CN[C@@H]1CCC[C@H]1Cc1cc(C)no1` was run?
**A.** 84.9%

**Q.** How did the INHIBITION turn out when `COc1ccccc1C1SCC(=O)Nc2c1c(=O)[nH]n2C1CCOCC1` (stereo not given) was run?
**A.** -116%

**Q.** How did the INHIBITION turn out when `O=C(Cc1ccc(F)cc1)N1C[C@H]2CCN[C@H]2C1` was run?
**A.** 7.59%

**Q.** For `CCn1cc(CN2CCCN(C(=O)Cc3cccs3)CC2)cn1`, which INHIBITION is on record?
**A.** -85.9%

**Q.** For `CN1CCN([C@@H]2CN(C(=O)c3ccnnc3)[C@@H]3CCCO[C@H]23)CC1`, which INHIBITION is on record?
**A.** -103%

**Q.** `CCCN1CCN(C(=O)Cc2cccnc2)[C@H]2CS(=O)(=O)C[C@H]21` was tested. Which INHIBITION did it give?
**A.** -103%

**Q.** With `Cc1nnc([C@H]2C[C@@H]3CCN(Cc4cc(C)on4)C[C@H]3O2)[nH]1` as the compound, how does the INHIBITION read?
**A.** -33.8%

**Q.** `COCCO[C@@H]1C[C@H]2CN(C(=O)c3ccc(C)nc3)CCN2C1` was tested. Which INHIBITION did it give?
**A.** -15.2%

**Q.** How did the INHIBITION turn out when `CN(C(=O)Cc1ccn(C)c1)C1CCCN(C2Cc3ccccc3C2)C1` (stereo not given) was run?
**A.** -32.4%

**Q.** How did the INHIBITION turn out when `Fc1cccc(F)c1Cn1c(C2CCNCC2)cc2cccnc21` was run?
**A.** 80.6%

**Q.** For `CC(C)N1CC[C@@H]2OC[C@H](C(=O)Nc3cccnc3)C[C@@H]2C1`, which INHIBITION is on record?
**A.** -33.5%

**Q.** How did the INHIBITION turn out when `Cc1cccc(-c2ncc(CNC(C)Cc3ncccc3C)cn2)c1` (stereo not given) was run?
**A.** -7.12%

**Q.** With `CC(C)c1cc(N(C)Cc2cc(C3CC3)on2)n2nccc2n1` as the compound, how does the INHIBITION read?
**A.** 80.3%

**Q.** Which INHIBITION does the source give for `Cc1cc(C)nc(N2CCCC2c2cccnc2)n1` (stereo not given) here?
**A.** 0.584%

**Q.** Which INHIBITION does the source give for `COc1ccc2[nH]c(C[C@@H]3C[C@@H](C(C)C)[C@H](CN(C)C)C=C3C)nc2c1` here?
**A.** 78.9%

**Q.** With `CC(C)N1CCC2(CC1)NC(=O)c1cc(Br)ccc1-n1nnnc12` as the compound, how does the INHIBITION read?
**A.** -84.6%

**Q.** With `CC1=N[C@@]2(CC[C@@H]3CN(Cc4ccccc4C)C[C@@H]32)C(=O)N1CC1CC1` as the compound, how does the INHIBITION read?
**A.** 85.1%

**Q.** `Cc1cccnc1CC(C)N(C)Cc1cccs1` (stereo not given) was tested. Which INHIBITION did it give?
**A.** 81.7%

**Q.** For `Cc1ccc(CN2C[C@@H]3CCN(Cc4cccnc4)C(=O)[C@H]3C2)s1`, which INHIBITION is on record?
**A.** -93.5%

**Q.** Which INHIBITION does the source give for `Cc1c(C(C)NCC2CCCC2)cnn1-c1ccc(F)cc1F` (stereo not given) here?
**A.** 71.9%

**Q.** For `COCCN1CCO[C@H]2CN(C(=O)c3ccncc3F)C[C@H]21`, which INHIBITION is on record?
**A.** -230%

**Q.** With `CCn1cc(CN2CCCN(C(=O)Cc3ccc(C)nc3)CC2)cn1` as the compound, how does the INHIBITION read?
**A.** -14.8%

**Q.** `c1ccc(COC[C@H]2CC[C@H]3[C@H](CCN3Cc3ccco3)O2)nc1` was tested. Which INHIBITION did it give?
**A.** -63.4%

**Q.** For `CN(C)C(=O)COC[C@@]12CCC[C@@H]1CNC2`, which INHIBITION is on record?
**A.** -23.4%

**Q.** How did the INHIBITION turn out when `CCN1CCCC1CN(CCN(C)C)S(=O)(=O)c1ccccc1C#N` (stereo not given) was run?
**A.** 79.6%
